Test results taken from PubChem BioAssay AID651704 (Broad Institute, 2012).
The whole screen tested about 350,000 compounds, of which about 1,600 (0.46%) were called active. This is one part of a sample in which actives are shown more often than they occur. Values without a mark were called inactive.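 Rule for the calls: active = every replicate reaching a set inhibition limit, whatever the replicate mean (cut at about 25% in these data); inconclusive = mean inhibition reaches that limit but some replicates miss it; inactive = the rest.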

What follows are molecules tested against Protein AF-9 (Homo sapiens) (UniProt P42568) (assay: inhibitors of AF4 peptide binding to AF9, primary screen, biochemical, AlphaScreen, biotin-AF4 peptide, FLAG-AF9, single point (AID 651704;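 note: 0% = plate neutral control median and 100% = total signal loss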)). Conditions: at 10 µM, hits give high values.
Sequence of Protein AF-9 (Homo sapiens) (P42568 whole entry, looked up): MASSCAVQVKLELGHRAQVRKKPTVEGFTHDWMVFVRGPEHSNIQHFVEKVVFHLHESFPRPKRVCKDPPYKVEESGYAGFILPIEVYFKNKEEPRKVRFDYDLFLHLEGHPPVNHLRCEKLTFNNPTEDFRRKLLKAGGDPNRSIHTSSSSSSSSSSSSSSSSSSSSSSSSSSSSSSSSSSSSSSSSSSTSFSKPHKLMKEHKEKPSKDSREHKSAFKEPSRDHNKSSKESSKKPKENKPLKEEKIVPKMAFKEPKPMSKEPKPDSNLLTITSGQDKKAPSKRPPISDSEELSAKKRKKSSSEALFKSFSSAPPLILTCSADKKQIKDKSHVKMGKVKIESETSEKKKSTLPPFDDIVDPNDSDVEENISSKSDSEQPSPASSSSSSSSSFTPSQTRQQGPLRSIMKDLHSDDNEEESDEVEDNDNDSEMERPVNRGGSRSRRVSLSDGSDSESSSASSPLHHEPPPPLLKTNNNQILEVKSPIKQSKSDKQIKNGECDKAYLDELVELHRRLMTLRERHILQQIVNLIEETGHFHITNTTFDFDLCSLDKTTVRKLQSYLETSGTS

Row | Compound | inhibition
1 | O=C(NCCNc1ccccc1[N+](=O)[O-])c1ccccc1F | 0.524%
2 | O=C(CNC(=O)OCc1ccccc1)NC1CCCCNC1=O (configuration not stated) | 48% (active)
3 | COc1cccc(C#Cc2ccc([C@@H]3[C@H](C#N)N[C@H]3CO)cc2)c1 | -2.01%
4 | C[C@@H]1CCCCO[C@H](CN(C)C(=O)C2CCCCC2)[C@@H](C)CN([C@@H](C)CO)C(=O)c2cc(NC(=O)Nc3ccccc3)ccc2O1 | 5.54%
5 | O=C(N[C@H]1CC[C@H](CCn2cc(C3(O)CCCC3)nn2)O[C@H]1CO)C1CC1 | -0.223%
6 | CO[C@@H]1CC[C@@H]2CCOc3ccc(C#N)cc3C(=O)N(C)C[C@@H](C)C(=O)N(C)C[C@@H]1O2 | 3.45%
7 | CN1CCN(C(=O)C[C@H]2C[C@@H]3c4cc(NC(=O)Nc5ccc(C(F)(F)F)cc5)ccc4O[C@@H]3[C@H](CO)O2)CC1 | 6.81%
8 | COc1ccc2c3c([nH]c2c1)[C@H](CO)N(C(=O)Nc1ccc(F)cc1)CC31CCN(CC2CCOCC2)CC1 | 11%
9 | CCOc1cc(N2CCOCC2)c(OCC)cc1NC(=O)c1ccc(C)s1 | 13.4%
10 | O=C(C[C@@H]1CC[C@H](NC(=O)c2ccncc2)[C@@H](CO)O1)Nc1ccc(-c2ccccc2)cc1 | -2.25%
11 | C[C@@H]1CN([C@@H](C)CO)C(=O)c2cc(-c3ccc(F)cc3)cnc2O[C@@H]1CN(C)Cc1ccc(C(=O)O)cc1 | -2.45%
12 | COc1ccc2[nH]c3c(C)c4cc[n+](C)cc4c(C)c3c2c1 | 57.7% (active)
13 | O=C(CN(c1ccccc1)S(=O)(=O)c1ccc(Cl)cc1)Nc1ccccc1C(=O)N1CCCC1 | 0.298%
14 | Cc1ccc(CN2CCN(c3ncccn3)CC2)c(C)c1 | -1.37%
15 | O=C(c1ccccc1)c1ccc(C(=O)N2CCN(c3ccccc3)CC2)cc1 | -1.66%
16 | O=C1CC[C@@H]2CC3(C[C@@H]4CCN1[C@H]24)Nc1cc([N+](=O)[O-])ccc1NC3=NC1CCCCC1 (some centres not stated) | 5.39%
17 | CN(C)C(CNC(=O)c1ccc(OCc2cn3ccccc3n2)cc1)c1ccco1 (configuration not stated) | 0.31%
18 | Oc1c(CN2CCCC2)cc(COCc2ccccc2)c2cccnc12 | 6.56%
19 | COCCNC(=O)C1CCN(C(=O)C2CC(=O)N(c3ccc(C)cc3)C2)CC1 (configuration not stated) | 50.4% (active)
20 | COc1ccc(C(=O)COC(=O)c2ccc([N+](=O)[O-])s2)cc1OC | -0.958%
21 | Cn1cnc(S(=O)(=O)NC[C@@H]2CC[C@@H]3[C@@H](CN3Cc3nccs3)O2)c1 | -5.79%
22 | CC(C)(C)[S@](=O)N1Cc2cc(C(=O)N[C@@H]3CCN(Cc4ccccc4)C3)nc(-c3cccc(-c4ccncc4)c3)c2[C@@H]1CCO | 4.53%
